One assay addresses Albumin (Bos taurus) (UniProt P02769). The experiment in a line: bovine serum albumin binders on microarray, profiling panel, artefact control for SMM control protein annotation, biochemical, small-molecule microarray, Alexa647 label, 635/667 nm fluorescence (AID 1118).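 Also: score merges 667 nm emission intensity and signal-to-noise per printed compound spot.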 The conditions noted are these: BSA-A647 binding, fluorescence 635 nm, higher = more signal.
Assay [1] can be described thus: small-molecule microarray binders of probe aXIP, primary screen, biochemical, NeuroSMM set, 635/667 nm fluorescence (AID 1119).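 Also: probe is the protein aXip251-270 applied at 1 µg/mL to compound-printed slides; binding of probe to printed compounds measured as 667 nm fluorescence plus signal to noise.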 Conditions: higher = more signal, called active from +8 up or from −8 down.
Assay [2] can be described thus: small-molecule binders of probe aNOTCH3, primary screen, biochemical, small-molecule microarray, 635/667 nm fluorescence (AID 1120).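 Also: probe is a biotin-tagged antibody raised against NOTCH3 rather than NOTCH3 protein; score merges spot fluorescence near 667 nm with spot signal to noise.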 The conditions noted are these: higher = more signal.
The nature of assay [3]: small-molecule binders of probe aNOTCH2, primary screen, biochemical, small-molecule microarray, 635/667 nm fluorescence (AID 1121).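 Also: score merges feature fluorescence read at 667 nm with its signal to noise.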 Conditions: higher = more signal.
Assay [4] has as its target Carbonic anhydrase 2 (Homo sapiens) (UniProt P00918). The experiment in a line: CAII small-molecule binders, profiling panel, biochemical, small-molecule microarray, Alexa647-labelled CAII (AID 1122). Conditions: CAII-A647 binding fluorescence, higher = more signal.
Assay [5] is described as follows: COS7 lysate on small-molecule microarray, probe aHis, 635 nm (AID 1123).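 Also: z-score combines 667nm fluorescence intensity with signal-to-noise per printed compound spot.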 Conditions: COS7 cell lysate, fluorescence, higher = more signal.
The nature of assay [6]: compound binding in COS7 lysate, probe aLAP1, primary screen, cell lysate, small-molecule microarray (AID 1124).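 Also: lysate comes from COS7 cells expressing LAP1 and is applied at 0.3 µg/mL; score merges spot fluorescence near 667 nm with signal-to-noise over triplicate slides.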 Conditions: probe aLAP1, fluorescence, higher = more signal.
Another assay has as its system Sam68 (KHDRBS1). Kind of assay: Sam68 small-molecule binders, primary screen, biochemical, small-molecule microarray, 635 nm fluorescence (AID 1125).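 Also: score merges 667 nm channel intensity with signal to noise over triplicate slides.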 The conditions noted are these: small-molecule microarray binding, higher = more signal.
The test system of assay [7] is Chordin-like protein 2 (CHRDL2). The experiment in a line: CHRDL2 small-molecule binders, primary screen, biochemical, small-molecule microarray, 635 nm fluorescence (AID 1126).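 Also: printed compound slides probed with Chrdl2 protein at 4 µg/mL for 1 h at 4 C; score merges 667 nm emission intensity with signal to noise over three replicate slides.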 The conditions noted are these: small-molecule microarray binding, fluorescence 635 nm; higher = more signal.
The target in assay [8] is Concanavalin-A (Canavalia ensiformis) (UniProt P02866). The experiment in a line: ConA small-molecule binders, primary screen, artefact control for SMM control protein annotation, biochemical, small-molecule microarray, Alexa647 label, 635 nm (AID 1127).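 Also: z combines 667 nm emission intensity with signal-to-noise across three replicate slides.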 Conditions: ConA-A647 binding fluorescence, higher = more signal.
Chain of Concanavalin-A (Canavalia ensiformis) (P02866 whole entry, looked up): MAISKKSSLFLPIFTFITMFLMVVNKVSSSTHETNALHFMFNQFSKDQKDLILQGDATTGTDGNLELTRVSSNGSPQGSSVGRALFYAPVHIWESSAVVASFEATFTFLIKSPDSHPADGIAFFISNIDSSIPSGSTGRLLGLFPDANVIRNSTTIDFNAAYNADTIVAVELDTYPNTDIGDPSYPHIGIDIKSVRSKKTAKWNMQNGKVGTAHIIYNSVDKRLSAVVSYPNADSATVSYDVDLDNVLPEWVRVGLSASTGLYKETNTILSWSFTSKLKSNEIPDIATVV
Assay [9] in a line: anti-His antibody binders, primary screen, artefact control for SMM control protein annotation, biochemical, small-molecule microarray, 635 nm fluorescence (AID 1128).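 Also: score merges feature fluorescence with signal-to-noise for each printed compound spot.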 Conditions: anti-His Alexa647 antibody binding, higher = more signal.
Assay [10] deals with Human papillomavirus type 1a E7 protein (residues 1-88). The experiment in a line: HPV1a E7 small-molecule binders, primary screen, biochemical, small-molecule microarray, residues 1-88, 635 nm (AID 1129). The conditions noted are these: small-molecule microarray binding, fluorescence 635 nm; higher = more signal.
In assay [11] the target is Focal adhesion kinase 1 (Homo sapiens) (UniProt Q05397). The experiment in a line: small-molecule microarray binders of FAK, primary screen, biochemical, 635/667 nm fluorescence, BSA, DTT (AID 1130).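 Also: composite of spot emission at 667 nm and signal to noise over triplicate slides.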 The conditions noted are these: PTK2 binding, 635 nm fluorescence, higher = more signal.
Chain of Focal adhesion kinase 1 (Homo sapiens) (Q05397 whole entry, looked up): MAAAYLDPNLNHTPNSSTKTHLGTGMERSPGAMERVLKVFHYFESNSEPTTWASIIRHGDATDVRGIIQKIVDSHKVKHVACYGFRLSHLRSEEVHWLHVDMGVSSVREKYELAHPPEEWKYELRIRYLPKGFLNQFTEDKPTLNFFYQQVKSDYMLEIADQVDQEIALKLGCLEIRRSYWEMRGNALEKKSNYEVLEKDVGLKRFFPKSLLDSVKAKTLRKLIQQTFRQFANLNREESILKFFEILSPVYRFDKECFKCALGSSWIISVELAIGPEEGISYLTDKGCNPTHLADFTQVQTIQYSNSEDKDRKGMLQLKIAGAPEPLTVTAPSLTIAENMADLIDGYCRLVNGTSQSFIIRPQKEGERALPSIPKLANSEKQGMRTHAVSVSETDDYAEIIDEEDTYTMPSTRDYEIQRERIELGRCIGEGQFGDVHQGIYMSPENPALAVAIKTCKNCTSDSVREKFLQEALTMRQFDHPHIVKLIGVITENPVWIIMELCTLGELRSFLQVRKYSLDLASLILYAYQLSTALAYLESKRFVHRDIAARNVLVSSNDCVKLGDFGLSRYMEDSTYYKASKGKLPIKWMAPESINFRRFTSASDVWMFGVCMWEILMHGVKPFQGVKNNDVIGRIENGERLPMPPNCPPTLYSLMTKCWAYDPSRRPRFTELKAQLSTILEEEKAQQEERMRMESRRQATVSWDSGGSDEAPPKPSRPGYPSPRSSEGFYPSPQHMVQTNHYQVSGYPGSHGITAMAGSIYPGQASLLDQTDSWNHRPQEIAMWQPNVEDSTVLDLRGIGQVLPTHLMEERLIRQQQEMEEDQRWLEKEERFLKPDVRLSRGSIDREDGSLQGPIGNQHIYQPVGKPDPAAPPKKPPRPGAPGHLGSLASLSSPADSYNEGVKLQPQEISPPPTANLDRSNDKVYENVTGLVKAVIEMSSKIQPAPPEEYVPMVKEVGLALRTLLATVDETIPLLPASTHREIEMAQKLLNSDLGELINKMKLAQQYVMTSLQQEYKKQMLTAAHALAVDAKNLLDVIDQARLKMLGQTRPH
Assay [12] has as its system Fibrinogen (Alexa647-labelled). The experiment in a line: fibrinogen binders on compound microarrays, profiling panel, artefact control for SMM control-protein annotation, biochemical, small-molecule microarray, 635/667 nm fluorescence (AID 1131).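 Also: z-score merges 667 nm fluorescence with per-spot signal-to-noise over triplicate slides.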 The conditions noted are these: fibrinogen-A647 binding fluorescence, higher = more signal.
The target in assay [13] is Follistatin (Homo sapiens) (UniProt P19883). The experiment in a line: follistatin binders on small-molecule microarrays, primary screen, biochemical, small-molecule microarray, 635/667 nm fluorescence (AID 1132). The conditions noted are these: FST binding, 635 nm fluorescence, higher = more signal.
Chain of Follistatin (Homo sapiens) (P19883 whole entry, looked up): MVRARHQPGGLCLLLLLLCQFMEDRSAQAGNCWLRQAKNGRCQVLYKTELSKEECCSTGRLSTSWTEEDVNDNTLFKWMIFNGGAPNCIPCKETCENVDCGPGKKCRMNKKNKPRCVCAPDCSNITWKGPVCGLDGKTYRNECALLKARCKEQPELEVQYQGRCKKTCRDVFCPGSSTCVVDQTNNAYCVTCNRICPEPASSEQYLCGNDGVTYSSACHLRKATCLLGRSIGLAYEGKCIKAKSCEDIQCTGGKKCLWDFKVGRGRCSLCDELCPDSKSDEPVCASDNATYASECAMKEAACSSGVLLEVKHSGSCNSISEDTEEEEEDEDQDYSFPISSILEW
For assay [14], the target named is Fibroblast growth factor 2 (Homo sapiens) (UniProt P09038). Kind of assay: FGF2 binders on small-molecule microarrays, primary screen, biochemical, small-molecule microarray, 635/667 nm fluorescence (AID 1133). Conditions: small-molecule microarray binding, FGF2, fluorescence 635/667; higher = more signal.
Chain of Fibroblast growth factor 2 (Homo sapiens) (P09038 whole entry, looked up): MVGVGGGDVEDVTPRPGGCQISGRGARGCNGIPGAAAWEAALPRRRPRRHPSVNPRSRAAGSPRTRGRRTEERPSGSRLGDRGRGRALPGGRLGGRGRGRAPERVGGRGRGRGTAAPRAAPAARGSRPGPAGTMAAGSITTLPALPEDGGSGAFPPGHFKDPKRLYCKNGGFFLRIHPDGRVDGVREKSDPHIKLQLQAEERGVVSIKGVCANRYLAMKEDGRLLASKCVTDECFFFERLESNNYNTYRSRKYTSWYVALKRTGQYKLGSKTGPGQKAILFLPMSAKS
The nature of assay [15]: mitochondrial membrane potential change in A549 cells, profiling panel, cell-based, JC-1 fluorescence, basal, 24 h, 100 nL (AID 1138).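 Also: A549 lung adenocarcinoma cells under basal conditions with no added stimulus; test concentration not given here.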 Conditions: higher = more signal.
A further assay has as its system Lefty1. The experiment in a line: Lefty1 binders on small-molecule microarrays, primary screen, biochemical, small-molecule microarray, 635/667 nm fluorescence (AID 1139). Conditions: small-molecule microarray binding, fluorescence 635/667; higher = more signal.
Assay [16] deals with wheat germ agglutinin (Triticum aestivum), Alexa647-labelled. Kind of assay: wheat germ agglutinin binders on compound microarrays, profiling panel, artefact control for SMM control-protein annotation, biochemical, small-molecule microarray, 635/667 nm fluorescence (AID 1140).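 Also: score merges 667 nm feature emission with signal to noise over triplicate slides.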 The conditions noted are these: WGA-A647 binding, 635 nm fluorescence, higher = more signal.
Assay [17] deals with Luciferin 4-monooxygenase (Photinus pyralis) (UniProt P08659). Kind of assay: firefly luciferase enzyme inhibitors, primary screen, biochemical, luminescence, purified enzyme, 2006 set (AID 1141).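 Also: cell-free assay with purified firefly luciferase at 100 ng per well in PBS; test concentration not given here.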 The conditions noted are these: SteadyGlo luminescence, 30 min, higher = more signal, called active from +8 up or from −8 down.
Chain of Luciferin 4-monooxygenase (Photinus pyralis) (P08659 whole entry, looked up): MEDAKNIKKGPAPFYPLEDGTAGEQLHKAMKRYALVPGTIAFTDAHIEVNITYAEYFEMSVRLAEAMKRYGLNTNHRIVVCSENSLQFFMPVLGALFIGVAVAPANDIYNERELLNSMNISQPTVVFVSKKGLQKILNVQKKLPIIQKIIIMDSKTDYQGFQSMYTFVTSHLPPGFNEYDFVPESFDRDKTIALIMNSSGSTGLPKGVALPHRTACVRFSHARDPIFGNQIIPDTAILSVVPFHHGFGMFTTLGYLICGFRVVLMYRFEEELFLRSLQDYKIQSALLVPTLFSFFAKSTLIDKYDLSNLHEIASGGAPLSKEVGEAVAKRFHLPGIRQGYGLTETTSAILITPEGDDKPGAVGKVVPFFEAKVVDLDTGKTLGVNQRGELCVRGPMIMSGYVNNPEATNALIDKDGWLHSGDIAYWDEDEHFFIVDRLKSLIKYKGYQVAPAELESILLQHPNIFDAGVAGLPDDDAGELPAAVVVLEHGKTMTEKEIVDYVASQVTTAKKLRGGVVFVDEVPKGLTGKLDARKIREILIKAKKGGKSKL

The structures appear in SMILES notation. Active and inactive are the calls of the source.

Chain of Albumin (Bos taurus) (P02769 whole entry, looked up): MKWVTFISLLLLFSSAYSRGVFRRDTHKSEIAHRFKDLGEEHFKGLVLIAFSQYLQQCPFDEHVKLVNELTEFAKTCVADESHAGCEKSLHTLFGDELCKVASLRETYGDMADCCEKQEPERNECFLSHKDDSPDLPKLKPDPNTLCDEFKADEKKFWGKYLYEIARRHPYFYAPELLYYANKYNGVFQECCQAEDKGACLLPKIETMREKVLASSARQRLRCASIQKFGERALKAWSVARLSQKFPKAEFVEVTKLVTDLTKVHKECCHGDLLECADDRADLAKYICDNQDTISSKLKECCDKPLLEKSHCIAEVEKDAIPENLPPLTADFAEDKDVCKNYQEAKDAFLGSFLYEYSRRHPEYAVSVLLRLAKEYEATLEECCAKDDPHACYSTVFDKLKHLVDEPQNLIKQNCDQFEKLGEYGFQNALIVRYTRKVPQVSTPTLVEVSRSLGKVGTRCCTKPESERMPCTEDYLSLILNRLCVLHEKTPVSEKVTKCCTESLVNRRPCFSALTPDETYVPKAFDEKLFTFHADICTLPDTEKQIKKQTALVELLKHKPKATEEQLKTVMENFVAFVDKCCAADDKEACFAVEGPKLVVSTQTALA

As for `COCC(=C=CC[C@H](O)c1ccccc1OCCO)C[C@H](O)c1ccccn1`, the composite z-score with Albumin (Bos taurus) was 0.519; in assay [2], -0.116; in [3] it was -0.0984; in assay [4], 0.426; in assay [5] it was -0.0733; in [6] it was -0.144. In addition, the composite z-score with Sam68 (KHDRBS1) was 0.544; in assay [7] it was -0.123; in assay [8], 0.215; in assay [9], 0.247; in assay [10], 0.128; in assay [11] it was -0.17. Also, the composite z-score in [12] is -0.473; in [13] it was 1.02; in assay [14], 0.262; with Lefty1, 0.426; in assay [16], -0.0118. The composite Z-score in [1] is 0.2 (inactive). Also, the figures for the z-score in assay [15] and in assay [17] were 1.5 and -1.02 (inactive), respectively.
With `COC(=O)[C@@]1(Cc2ccc(F)cc2)[C@H]2c3cc(C(=O)N4CCCC4)n(Cc4ccc(C)c(F)c4F)c3C[C@H]2CN1C(=O)c1ccccc1`, the composite z-score is 1.04 with Albumin (Bos taurus); -0.0304 in assay [2]; 0.219 in assay [3]; 0.834 in assay [4]; 0.922 in assay [5]; 1.14 in assay [6]. The composite z-score was -0.451 in the assay with Sam68 (KHDRBS1); -0.186 in assay [7]; -0.927 in [8]; 1.39 in [9]; 0.821 in [10]; 0.572 in assay [11]. Besides, the composite z-score in [12] was 0.511; in assay [13], -0.115; in [14], -0.132; with Lefty1 it was -0.605; in assay [16], 0.921. Besides, the composite Z-score in assay [1] is -0.474 (inactive). The z-score in assay [15] was -0.494; in [17], -12.5 (active).
For the compound `CC(C)C(CO)N1C(=O)[C@@H]2[C@H]3C(=O)OCC=C[C@H]3OC23C=CCN(c2ccc(Cl)cc2)C(=O)[C@@H]13` (stereo not given in full), the composite z-score with Albumin (Bos taurus) is -1.26; in assay [2], -0.171; in assay [3], -0.117; in [4], 0.839; in assay [5] it was -0.372; in [6], -0.364. Also, the composite z-score in the assay on Sam68 (KHDRBS1) is 0.0729; in assay [7] it was -0.847; in [8], -0.842; in [9] it was -1.82; in assay [10], -1.22; in assay [11], -0.265. Also, the composite z-score in assay [12] is -0.934; in assay [13], -0.728; in assay [14] it was -0.794; in the assay on Lefty1 it was -0.712; in [16], -0.928. The composite Z-score in assay [1] was -0.268 (inactive). In addition, the z-score in assay [15] is 1.05; in [17], -0.469 (inactive).
Take `O=C(NCc1ccc(F)cc1)[C@H]1C[C@H]2C(=O)NCC(=O)N2[C@H]1c1ccc(O)cc1`: the composite z-score is -0.447 with Albumin (Bos taurus); 0.0066 in [2]; -0.084 in assay [3]; 0.694 in assay [4]; 1.43 in [5]; 0.112 in assay [6]. The composite z-score with Sam68 (KHDRBS1) was 1.07; in assay [7], 0.491; in assay [8], 0.8; in assay [9] it was 1.63; in assay [10] it was -0.121; in assay [11], 0.0061. Also, the composite z-score in [12] was determined as 0.611; in assay [13] it was 1.45; in [14] it was 1.89; with Lefty1, 1.35; in assay [16], 0.187. The composite Z-score in assay [1] was 0.534 (inactive). Also, the z-score is 0.576 in assay [15] and -0.0852 (inactive) in [17].
On to `CC1CC/C=C\[C@H]2OC34C=CCN(C(C)(C)C)C(=O)[C@H]3N(CCCCCO)C(=O)[C@@H]4C2C(=O)O1` (stereo not given in full), for which the composite z-score with Albumin (Bos taurus) is -0.0891; in [2] it was -0.219; in assay [3], -0.153; in [4], 0.887; in [5] it was -0.658; in assay [6], -0.55. Moreover, the composite z-score was -0.883 in the assay on Sam68 (KHDRBS1); -1.34 in assay [7]; -2.1 in assay [8]; -1.24 in [9]; -1.07 in assay [10]; -0.83 in [11]. Besides, the composite z-score in [12] is -1.65; in [13], -0.898; in [14], -0.447; with Lefty1, -0.113; in assay [16], -0.51. In [1], the composite Z-score is -0.838 (inactive). Besides, the z-score was -0.227 in assay [15] and 0.152 (inactive) in assay [17].

The record behind these values is PubChem BioAssay.
